Source: PubChem BioAssay
Sfp PPTase inh – blocks B. subtilis Sfp PPTase activity | Q9F4F7 | Biochemical Sfp PPTase activity, qHTS | Potency, µM, for inactives: largest response in the series, negative = inhibition, most hits filed as inhibitors | 310,000 tested, 3.5% active | AID 1490;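 note: the enzyme is Sfp with the accession as filed and its product quenches rhodamine fluorescence; 0% = enzyme reaction without inhibitor and -100% = no enzyme wells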
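With Hepes-Na pH 7.6 buffer containing 10 mM MgCl2, Sfp (15 nM) modified BHQ-2-YbbR (12.5 uM) using rhodamine-CoA (5 uM). Two reads 30 minutes apart at 525/598 nm yielded each well's rate.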
Gal4-VP16 FLuc – Gal4-VP16 reporter inhibition counter-screen; Drosophila S2 Gal4-VP16 UAS-luciferase, luminescence, 20 h; Potency, µM (titrated, usually from 53.6 µM), without a hit: at the highest dose activity, negative = inhibition, actives largely listed as inhibitors; 310,000 tested, 3.5% active; AID 2546;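 note: Gal4-VP16 expression switched on by copper sulfate through the metallothionein promoter; nearly all actives have a fitted effect of over 50% in size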
PLK1 PBD block – inhibitors of human PLK1 polo-box domain binding; Plk1 PBD binding of FITC phosphopeptide, fluorescence polarization; Potency, µM, for inactives: max response, negative = inhibition, usual class: inhibitors; 360,000 tested, 2.8% active; AID 720504; note: series mostly up to about 57 µM; nearly all actives have a fitted effect of over 65% in size
Target sequence (P53350 whole entry, looked up, the tested form may be a part): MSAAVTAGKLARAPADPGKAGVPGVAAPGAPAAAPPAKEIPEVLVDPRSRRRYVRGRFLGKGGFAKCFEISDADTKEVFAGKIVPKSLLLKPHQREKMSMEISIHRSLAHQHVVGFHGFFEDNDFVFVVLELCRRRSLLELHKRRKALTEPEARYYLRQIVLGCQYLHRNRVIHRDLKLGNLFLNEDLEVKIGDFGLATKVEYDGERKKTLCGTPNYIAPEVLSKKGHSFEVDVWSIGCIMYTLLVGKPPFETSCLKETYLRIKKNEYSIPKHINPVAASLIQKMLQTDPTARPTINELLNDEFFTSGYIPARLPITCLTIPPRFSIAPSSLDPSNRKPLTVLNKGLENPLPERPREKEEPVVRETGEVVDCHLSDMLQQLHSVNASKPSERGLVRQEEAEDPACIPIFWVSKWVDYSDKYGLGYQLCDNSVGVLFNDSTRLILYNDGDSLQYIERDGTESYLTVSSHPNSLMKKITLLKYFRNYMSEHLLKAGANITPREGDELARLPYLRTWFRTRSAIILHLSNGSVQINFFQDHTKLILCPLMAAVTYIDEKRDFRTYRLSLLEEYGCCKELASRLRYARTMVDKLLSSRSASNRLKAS
RORg inh – ROR gamma (mouse) transcription inhibition; Potency, µM (series often up to 53.6 µM), for inactives: at the highest dose activity change, negative = inhibition, usual class: inhibitors; 310,000 tested, 5.4% active; Drosophila S2 Gal4-RORgamma UAS-luciferase reporter, 20 h; note: nearly all actives have a fitted effect of over 60% in size
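A Gal4/UAS one-hybrid system in insect cells: metallothionein-promoter Gal4–ROR gamma fusion plus Photinus luciferase reporter. Copper sulfate 700 uM final, 20 hr ambient incubation, luminescent detection after 10 min with reagent.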
ALDH1A1 inh – inhibitors of human aldehyde dehydrogenase 1A1; Purified ALDH1A1, NADH fluorescence, propionaldehyde substrate; Potency, µM (series often up to 75.3 µM), without a hit: at the highest dose activity, negative = inhibition, usual class: inhibitors; 220,000 tested, 7.3% active; active = well fitted inhibition curve with a large enough effect, not every such curve was filed as active; inconclusive = small, poorly fitted or top-dose-only effect, or another doubt; inactive = no such curve, though single readings can be large or run the other way;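 note: plate controls were no enzyme wells and a reference inhibitor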
Starred values were filed as active, the others as inactive; ? = inconclusive; nt = not tested or not shown; ! = repeats disagree; [ ] = dose if it differs, or a comment. In the library only some 12% were active in any assay of this set; here they are far more common. Unless noted, calls come from the whole dose curve; as a rule, active = well fitted curve in the direction sought with a large enough effect; inconclusive = small, poorly fitted or top-dose-only effect, or another doubt; inactive = no such curve, though single readings can be large; an effect the other way counts as inactive or inconclusive. Unless noted, % is set by controls: 0 for no effect and ±100 for the full control effect; potency is the fitted concentration of half-maximal effect.

SMILES	Sfp PPTase inh	Gal4-VP16 FLuc	PLK1 PBD block	RORg inh	ALDH1A1 inh
O=C(NC(=S)Nc1cccc(Cl)c1N1CCCCC1)c1ccc2c(c1)OCCO2	14%	4.5µM*	-4%	2.5µM*	?
CCOC(=O)c1c(-c2cccc([N+](=O)[O-])c2)csc1NC(=O)C1CC1	-6%	?	-12%	?	-11%
Cc1cc(-n2c(C)cc(C(=O)COc3ccc(Cl)cc3C(N)=O)c2C)no1	nt	nt	-1%	nt	nt
CNC(=O)COc1ccc(S(=O)(=O)N2CCCC2)cc1	1%	-5%	5.3µM*	17%	nt
O=C1CC(=O)OC(c2ccc([N+](=O)[O-])cc2)O1	nt	nt	6µM*	nt	nt
C1CCC(Nc2nnnn2C2CCCCC2)CC1	-2%	-8%	-3%	4%	3%
Cc1ccc(-n2c(-c3cc(C)n(C)n3)n[nH]c2=S)cc1	?	-2%	-5%	11µM*	2%
Cc1nc2ccc(NC(=S)N3CCN(c4ccccn4)CC3)cc2nc1C	7%	4%	-21%	28%	?
O=C1c2ccc(-c3nc4ccccc4o3)cc2C(=O)N1Cc1ccccc1	nt	nt	-2%	nt	nt
Cn1ncc2c(NNC(=O)Cc3ccccc3)ncnc21	3%	-7%	-1%	16%	8%
O=C(C1CC1)N1CCc2cc(Br)cc(S(=O)(=O)NCc3ccco3)c21	2%	3%	-9%	4%	2µM*
CC(C)CC(N)c1csc(Nc2cnccn2)n1 (stereo not given)	nt	nt	-9%	nt	nt
COc1ccc(NC(=O)CN(C)C(=O)c2cc3c(s2)CCC3)cc1	nt	nt	7.5µM*	nt	nt
Nc1ccc2c3c(ccc([N+](=O)[O-])c13)CC2	nt	nt	-2%	nt	nt
O=C(O)c1ccc(S(=O)(=O)NC2CCCc3ccccc32)cc1 (stereo not given)	0%	-9%	-5%	20%	18%
Clc1ccc(OCCCNCc2ccccc2)c2ccccc12	56µM*	-17%	-6%	-11%	nt
C1CCCC1	nt	-2%	nt	9%	-3%
CCN(CC)C(=O)c1csc(Nc2ccc(C)cc2)n1	20µM*	-7%	-9%	?	3%
COc1ccc(CCNC(=O)CN2CCN(c3cccc(C(F)(F)F)c3)CC2)cc1	8%	7%	-10%	0%	3%
NC(=S)Nc1nc2ccccc2s1	50µM*	3.5µM*	-13%	?	?
O=C(O)c1cccc(Cn2c(Cl)c(/C=N/Nc3ccccc3)sc2=O)c1	8.9µM*	-8%	?	-3%	22µM*
Cc1ccc(-c2nnnn2-c2ccc(C)cc2)cc1	8%	5%[10 µM]	17µM*	1%	-8%
COc1ccc(CCNC(=S)Nc2cccc3ccccc23)cc1	-3%	11µM*	-17%	5µM*	22µM*
Cc1cc(N2CCCC2)nc2ccc(NC(=S)NCCCOC(C)C)cc12	-6%	?	-25%	11µM*	-4%
Cc1ccc(Cl)cc1NC(=O)COC(=O)c1ccc(N2CCCC2)c([N+](=O)[O-])c1	-5%	0%	nt	25%	9%
SMILES	Sfp PPTase inh	Gal4-VP16 FLuc	PLK1 PBD block	RORg inh	ALDH1A1 inh
CCCCC(CC)CN=C(N)NC(N)=NCCCCCCN=C(N)NC(N)=NCC(CC)CCCC (stereo not given)	14µM*	0%	?	?	-2%
O=C(Nc1cccc(C(=O)N2CCCC2)c1)c1ccccc1Cl	2%	8%	-5%	10%	4µM*
COC(=O)CN1C(=O)[C@@H]2[C@H](C1=O)[C@@H]1CC(C(=O)OC)=C[C@@H](C(=O)OC)C3C1=C(C(=O)C31CCCCC1)[C@@H]2C (stereo not given in full)	-9%	-25%	nt	36%	nt
O=C(c1ccco1)N1CCn2cccc2C1c1ccccc1 (stereo not given)	-27%	-6%	0%	?	1.3µM*
O=C(c1ccc(S(=O)(=O)Cc2ccccc2Cl)c([N+](=O)[O-])c1)N1CCN(c2ccccn2)CC1	1%	?	?	13%	18µM*
Cc1ccc(Cn2c(N/N=C/c3ccncc3)nc3c2c(=O)n(C)c(=O)n3C)cc1	19%	10µM*	5%	-44%	nt
CCOC(=O)c1nnc(-c2ccc(C)cc2)nc1Sc1ccccc1Cl	3%	-17%	-2%	27%	5%
